Calls of active or inactive are those of the source. The rule behind the calls is not given here.
Molecular target: Ubiquitin carboxyl-terminal hydrolase 9X (Homo sapiens) (UniProt Q93008)
Test: binders of human deubiquitinase USP9X – biophysical, surface plasmon resonance, orthogonal assay, late-stage follow-up (AID 652234)
Settings: Recombinant USP9X, SPR Biacore T200, RU; at 100 µM (top of the series)

Ubiquitin carboxyl-terminal hydrolase 9X (Homo sapiens), sequence (Q93008 whole entry, looked up): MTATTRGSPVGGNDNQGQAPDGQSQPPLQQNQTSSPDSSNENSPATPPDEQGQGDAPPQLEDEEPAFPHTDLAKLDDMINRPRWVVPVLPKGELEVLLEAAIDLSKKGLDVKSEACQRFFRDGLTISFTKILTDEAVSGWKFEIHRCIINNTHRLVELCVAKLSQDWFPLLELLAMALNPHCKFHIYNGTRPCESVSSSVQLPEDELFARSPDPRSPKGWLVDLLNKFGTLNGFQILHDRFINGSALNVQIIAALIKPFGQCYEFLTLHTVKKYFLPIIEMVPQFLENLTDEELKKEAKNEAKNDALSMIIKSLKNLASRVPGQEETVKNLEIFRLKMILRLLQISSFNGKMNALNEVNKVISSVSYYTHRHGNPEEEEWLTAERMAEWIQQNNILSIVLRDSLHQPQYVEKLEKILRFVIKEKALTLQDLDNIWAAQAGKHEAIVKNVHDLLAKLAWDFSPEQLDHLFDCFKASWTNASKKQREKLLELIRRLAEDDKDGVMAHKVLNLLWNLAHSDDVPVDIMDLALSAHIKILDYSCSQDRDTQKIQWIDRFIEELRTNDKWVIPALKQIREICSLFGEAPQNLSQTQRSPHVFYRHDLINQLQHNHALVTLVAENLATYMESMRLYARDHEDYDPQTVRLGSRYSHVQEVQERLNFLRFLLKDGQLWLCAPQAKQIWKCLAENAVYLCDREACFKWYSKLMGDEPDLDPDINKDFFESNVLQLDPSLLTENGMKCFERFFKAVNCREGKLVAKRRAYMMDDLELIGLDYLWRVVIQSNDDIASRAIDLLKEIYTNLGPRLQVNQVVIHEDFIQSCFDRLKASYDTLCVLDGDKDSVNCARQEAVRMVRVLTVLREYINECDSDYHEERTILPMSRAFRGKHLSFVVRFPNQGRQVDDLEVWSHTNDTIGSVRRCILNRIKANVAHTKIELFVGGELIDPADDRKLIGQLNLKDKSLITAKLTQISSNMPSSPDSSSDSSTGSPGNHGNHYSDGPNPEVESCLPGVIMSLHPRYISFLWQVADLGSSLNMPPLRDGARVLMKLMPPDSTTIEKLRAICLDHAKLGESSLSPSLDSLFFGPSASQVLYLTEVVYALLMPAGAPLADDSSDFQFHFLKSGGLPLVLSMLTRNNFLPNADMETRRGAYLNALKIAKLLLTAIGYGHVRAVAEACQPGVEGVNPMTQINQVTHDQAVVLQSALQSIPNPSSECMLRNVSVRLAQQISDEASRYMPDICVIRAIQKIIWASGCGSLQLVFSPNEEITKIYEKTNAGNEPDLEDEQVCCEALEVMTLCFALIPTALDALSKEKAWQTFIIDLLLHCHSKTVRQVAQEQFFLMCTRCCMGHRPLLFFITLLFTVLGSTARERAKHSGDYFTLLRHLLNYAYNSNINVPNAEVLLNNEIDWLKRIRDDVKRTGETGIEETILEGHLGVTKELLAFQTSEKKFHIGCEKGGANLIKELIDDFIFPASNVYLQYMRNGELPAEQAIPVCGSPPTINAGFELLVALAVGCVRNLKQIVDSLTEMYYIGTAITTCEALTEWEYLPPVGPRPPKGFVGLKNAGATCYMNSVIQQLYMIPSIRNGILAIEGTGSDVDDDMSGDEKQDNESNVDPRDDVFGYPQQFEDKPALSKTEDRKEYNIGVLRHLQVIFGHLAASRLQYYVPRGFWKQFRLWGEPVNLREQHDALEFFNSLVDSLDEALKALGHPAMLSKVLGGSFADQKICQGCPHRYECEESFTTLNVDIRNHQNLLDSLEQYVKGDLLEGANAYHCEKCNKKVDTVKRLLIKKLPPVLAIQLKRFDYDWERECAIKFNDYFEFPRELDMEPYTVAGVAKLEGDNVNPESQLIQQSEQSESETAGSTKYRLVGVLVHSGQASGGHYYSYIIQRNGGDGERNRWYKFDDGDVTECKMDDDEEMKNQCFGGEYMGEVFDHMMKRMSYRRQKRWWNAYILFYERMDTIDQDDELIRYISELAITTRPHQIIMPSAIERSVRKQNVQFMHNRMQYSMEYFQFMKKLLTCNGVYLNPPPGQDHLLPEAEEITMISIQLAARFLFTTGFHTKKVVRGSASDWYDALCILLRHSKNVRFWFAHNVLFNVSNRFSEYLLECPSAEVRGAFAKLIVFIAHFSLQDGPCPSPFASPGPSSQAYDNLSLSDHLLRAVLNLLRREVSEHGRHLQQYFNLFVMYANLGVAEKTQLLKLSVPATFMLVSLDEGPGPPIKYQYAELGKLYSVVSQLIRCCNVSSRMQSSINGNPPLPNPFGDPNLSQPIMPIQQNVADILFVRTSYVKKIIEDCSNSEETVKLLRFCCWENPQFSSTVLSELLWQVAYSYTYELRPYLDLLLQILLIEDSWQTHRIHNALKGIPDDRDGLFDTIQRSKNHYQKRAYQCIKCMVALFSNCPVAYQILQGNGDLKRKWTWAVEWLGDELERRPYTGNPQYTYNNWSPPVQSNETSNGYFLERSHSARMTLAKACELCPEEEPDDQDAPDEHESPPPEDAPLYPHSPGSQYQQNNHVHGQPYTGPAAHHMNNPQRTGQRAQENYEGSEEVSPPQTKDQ

C[C@@H]1CN([C@@H](C)CO)C(=O)c2cccc(NC(=O)Nc3cccc4ccccc34)c2O[C@H]1CN(C)S(=O)(=O)c1ccc2c(c1)OCCO2
binding signal (RU), higher = more binding: 11.2 (active)

Reference: PubChem BioAssay AID652234 (Broad Institute, 2013)
